Assay outcomes as filed in PubChem BioAssay.
USP17 block = human USP17-like deubiquitinase inhibition; 47,000 compounds, 6.5% hits; purified USP17, Ub-rhodamine cleavage fluorescence, 3 h; inhibition, % at 50 µM; AID 1645855
USP28 inh = blocks human USP28 ubiquitin-rhodamine cleavage | purified USP28, Ub-rhodamine cleavage fluorescence, 30 min | Q96RU2 | 47,000 compounds, 3% hits | inhibition, % at 25 µM
USP8 inh = inhibitors of human USP8 deubiquitinase; AID 1645853; 47,000 compounds, 4.2% hits; purified USP8, Ub-rhodamine cleavage fluorescence, 30 min; inhibition, % at 20 µM; P40818
USP30 inh = blocks human USP30 ubiquitin-rhodamine cleavage. Q70CQ3. purified USP30, Ub-rhodamine cleavage fluorescence. inhibition, % at 25 µM. 47,000 compounds, 5.3% hits
USP10 block = human USP10 deubiquitinase inhibition. purified USP10, Ub-rhodamine fluorescence, 60 min. inhibition, % at 20 µM. 47,000 compounds, 1.1% hits. AID 1645856
Target sequence (Q14694 whole entry, looked up): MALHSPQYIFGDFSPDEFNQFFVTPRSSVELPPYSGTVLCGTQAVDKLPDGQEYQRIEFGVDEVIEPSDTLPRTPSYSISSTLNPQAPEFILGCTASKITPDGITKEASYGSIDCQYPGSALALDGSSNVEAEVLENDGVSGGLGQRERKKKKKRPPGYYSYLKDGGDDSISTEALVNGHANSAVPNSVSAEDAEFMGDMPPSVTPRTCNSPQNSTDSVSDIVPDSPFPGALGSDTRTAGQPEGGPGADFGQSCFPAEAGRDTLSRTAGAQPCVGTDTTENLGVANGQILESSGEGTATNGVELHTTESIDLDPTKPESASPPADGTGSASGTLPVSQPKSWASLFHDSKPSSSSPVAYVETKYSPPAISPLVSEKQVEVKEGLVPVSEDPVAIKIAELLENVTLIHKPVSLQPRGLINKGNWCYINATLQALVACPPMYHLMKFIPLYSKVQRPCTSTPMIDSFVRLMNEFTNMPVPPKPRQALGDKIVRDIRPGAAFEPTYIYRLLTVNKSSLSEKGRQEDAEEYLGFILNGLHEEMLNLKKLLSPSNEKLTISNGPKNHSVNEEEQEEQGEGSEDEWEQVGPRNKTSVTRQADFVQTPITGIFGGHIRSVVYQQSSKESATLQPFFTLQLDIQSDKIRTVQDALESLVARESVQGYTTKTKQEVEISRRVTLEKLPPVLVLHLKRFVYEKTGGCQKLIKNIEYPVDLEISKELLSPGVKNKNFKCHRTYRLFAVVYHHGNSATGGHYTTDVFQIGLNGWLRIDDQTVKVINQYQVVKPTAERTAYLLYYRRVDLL
Active calls of the source: *; nt = no result given. Sampled rows, rich in hits. Any-hit rate of the full collection: about 13%. Cut-off read from the data, not from the text of the source: active = inhibition above about 30%; inactive = the rest.

SMILES	USP17 block	USP28 inh	USP8 inh	USP30 inh	USP10 block
O=C(c1cc(-c2ccc(Cl)cc2)n[nH]1)N1CCN(CCOc2ccc(Cl)cc2)CC1	5.2	2.2	-10.4	11.7	-1.5
Cc1cccc(NC(=O)[C@@H]2CCCN2C2=NS(=O)(=O)c3ccccc32)c1C	34.8*	0.0	46.4*	31.6*	6.6
Cc1ccccc1CN1C(=O)CCSc2ccc(Cl)cc21	nt	17.9	-10.9	21.3	8.6
O=C(Nc1ccc2n[nH]nc2c1)c1ccc(Cl)c(Cl)c1	51.1*	17.0	0.2	53.0*	7.7
CCc1nc(SCC(=O)Nc2ccc(Cl)cc2Cl)c2oc3ccccc3c2n1	3.0	1.0	12.0	-44.8	-0.1
CCCCCCCCC/C=C/C(=O)CCc1c(O)c(C=O)c2c(c1O)C(=O)OC2O (stereo unspecified)	75.0*	71.0*	31.4*	-8.9	45.4*
Cc1nn2c(CNS(=O)(=O)Cc3ccc(C)c(C)c3)c(C)nc2s1	8.1	2.1	12.2	13.3	0.0
CC(OC(=O)c1ccc2c(=O)n3c(nc2c1)CCCCC3)C(=O)NC1CCCC1 (stereo unspecified)	30.6*	23.4	16.4	46.8*	4.1
CNc1cccc(C2CN(C(=O)Cc3c(C)nn(C)c3C)CCO2)n1 (stereo unspecified)	-3.5	-8.4	6.0	9.5	2.6
CC(C)C(NS(=O)(=O)c1ccc2c(c1)OCCO2)C(=O)Oc1ccc(Br)cc1Cl (stereo unspecified)	-8.4	7.8	9.9	7.3	6.1
O=C(O)CCCCCN1C(=O)CC(c2ccc(Cl)cc2)CC1=O	76.4*	31.8*	55.4*	-72.8	11.9
COc1ccc(C(=O)NCCc2c[nH]c3ccccc23)cc1[N+](=O)[O-]	-11.1	39.5*	-70.6	3.5	-2.8
CC1=NS(=O)(=O)c2cccnc2N1c1cccc(C(C)C)c1	0.3	-2.6	0.0	-10.7	1.0
CCOc1ccccc1NC(=O)C(=O)c1cn(CC(=O)N2CCCCC2)c2ccccc12	6.6	0.2	-7.5	39.8*	0.9
Cc1nc(-c2cccc(C(=O)N3CCCN(c4nc5cccnc5o4)CC3)c2)no1	2.0	3.3	3.0	14.4	0.0
Cc1ccccc1NC(=O)Cn1c(=O)n(CC(C)C)c(=O)c2nscc21	-7.9	-35.7	38.2*	-178.7	-3.0
COc1ccc(-c2nc(Cn3nnc(C(=O)Nc4ccc(C)c(C)c4)c3N)c(C)o2)cc1	79.8*	-1.8	27.7	7.6	21.5
Cc1cnc(NC(=O)c2cc3cc(Cl)ccc3o2)s1	7.3	2.8	46.1*	21.5	7.0
COc1ccc(C(O)c2ncc(-c3cccc4ccccc34)[nH]2)cc1 (stereo unspecified)	-22.9	-6.6	-7.2	-35.4	-1.6
CCCNc1cc(N2CCCC(CCC(=O)N3CCCCC3)C2)ncn1 (stereo unspecified)	4.7	4.8	-202.2	22.7	-0.6
O=C(COc1ccc(Cl)cc1)Nc1onc2c1CCCC2	50.4*	-0.5	1.5	55.8*	1.1
Cc1ccccc1CNC(=O)CN1C(=O)C2CCCN2C(=O)c2cccc(C)c21 (stereo unspecified)	11.5	14.2	10.9	36.8*	0.0
COCCn1nnc2cc(S(=O)(=O)N3CCCC(C(=O)N4CCOCC4)C3)ccc21 (stereo unspecified)	3.0	4.7	0.3	4.6	0.3
O=C(Nc1ccc2c(c1)OCO2)c1ccc2nc(C(F)(F)F)sc2c1	16.9	11.7	54.7*	-18.3	0.2
Cn1ccnc1CN1CCOC[C@H]1c1ncc(-c2ccccc2)[nH]1	-26.4	12.1	-14.7	5.4	-0.9
SMILES	USP17 block	USP28 inh	USP8 inh	USP30 inh	USP10 block
C[C@H]1CCCC(=O)CCCCCc2cc(OCc3ccccc3)cc(O)c2C(=O)O1	20.9	4.1	12.1	31.8*	4.1
COc1ccc(NS(=O)(=O)c2cc(NC(=O)C3CC3)ccc2N2CCCCC2)cc1	-2.8	2.1	-5.3	5.7	10.5
CCOc1ccc(NC(=O)COc2cccc(-n3cnnn3)c2)cc1	7.9	55.0*	10.1	34.4*	2.5
CC1CCCCN1CCCNC(=O)c1ccc(N2CCc3ccccc32)s1 (stereo unspecified)	27.5	56.3*	10.6	23.6	-2.6
COc1ccc(-c2nc(-c3cn(-c4ccccc4)nn3)no2)c(OC)c1	70.5*	54.3*	38.3*	94.1*	20.4
Cc1ccc(C(=O)N2CCc3[nH]nc(-c4ccccc4)c3C2)cn1	-20.3	-12.7	-16.1	-16.1	2.7
O=C(Nc1cccc(Cl)c1Cl)N1CCCN(Cc2ccc(F)cc2)CC1	0.1	3.0	14.9	15.1	1.3
O=C(Cn1ccc2ccn(Cc3ccccc3)c2c1=O)NC1CCCC1	38.7*	27.5	14.9	0.0	-1.7
Cc1cc(N2C(=O)c3oc4ccc(F)cc4c(=O)c3C2c2cccc(OCc3ccccc3)c2)no1 (stereo unspecified)	-0.5	1.0	-3.8	11.2	1.8
O=C(NC(c1ccccc1)c1nnc(-c2ccccc2)o1)c1ccccc1Cl (stereo unspecified)	39.4*	7.3	0.4	32.0*	2.7
CCOC(=O)N1CCN(C(=O)c2ccc(CNS(=O)(=O)c3ccc(NC(C)=O)cc3)cc2)CC1	17.4	10.0	21.8	22.8	3.3
c1ccc(-c2nc(-c3nnn(-c4ccccc4)c3-c3ccncc3)no2)cc1	50.7*	-5.7	9.6	10.3	1.9
Cc1ccc2cccc(OCc3nnc(SCC(=O)c4ccc(Cl)cc4)n3C)c2n1	61.3*	5.6	33.0*	39.4*	12.9
CC(=O)Nc1ccc(CN2CCN(c3cnn4c(C5CC5)nnc4c3)CC2)cc1	10.1	10.2	18.0	32.7*	2.3
CC(=O)NC1CCN(C(=O)c2sc(-c3ccc(F)cc3)nc2C)CC1	8.7	2.9	17.5	16.8	-1.3
O=C(O)c1c(Oc2ccc(Cl)cc2)c(-c2ccccc2)nc2ccccc12	15.6	4.0	10.1	13.9	5.6
Cc1ccc(-c2c[n+](CC(=O)Nc3cccc4ccccc34)c3n2CCC3)cc1	6.8	17.9	26.1	34.0*	-2.0
CCN1C[C@H]2COc3ccc(C)cc3[C@H]2N(C(=O)c2cccc(OC)c2)CCC1=O	6.4	6.0	11.7	16.1	0.6
Cc1ccc2c(=O)c(C(=O)N3CCCCC3)cn(CC(=O)NC3CCCCC3)c2n1	-14.2	-12.2	-3.1	-14.1	-5.1
Cn1c(C(=O)NCc2ccccn2)cc2c(=O)[nH]c3ccccc3c21	80.2*	37.9*	87.4*	-28.8	-0.4
CCOC(=O)C1CCN(c2nc3ccccc3n2Cc2cccc(F)c2)CC1	6.5	-8.1	0.2	-58.2	-11.5
O=c1c2cc([N+](=O)[O-])ccc2nc(CN2CCC(Cc3ccccc3)CC2)n1-c1ccccc1F	-5.8	-1.4	-75.0	-30.8	0.3
O=C(Cn1ncc2c(=O)oc3ccccc3c21)NCc1ccc2c(c1)OCO2	27.5	2.5	42.3*	-9.4	16.5
COc1ccc(NC(=O)C(=O)NCCN2CCN(C(=O)c3c(F)cccc3F)CC2)cc1	5.6	12.2	5.3	33.3*	0.0
O=C(Nc1cc(Cl)ccc1-n1cncn1)c1ccc(-n2cccn2)cc1	21.9	7.4	5.3	-71.1	-10.3
CCC(C)NC(=O)c1c(O)c2cccc3c2n(c1=O)CC3 (stereo unspecified)	11.0	13.4	53.2*	25.3	2.1
Cc1ccccc1C(=O)c1ccc(C(=O)NC2CCCCCC2)[nH]1	13.6	4.4	41.1*	52.2*	10.9
COCCn1c(SCc2nc(N)nc(Nc3ccccc3)n2)nnc1-c1cccc(C)c1	-13.2	-4.0	-6.4	-8.5	1.2
